Key:
Test in all cases: PBM binding z-score (relative to random genomic background probes); higher = stronger binding; sequences stand for … in GC…GCGATTGACAGCGTAGAATGAAGG
[1] = tested on: RARb homodimer (NR concentration 270 nM)
Procedure, shortened: (§1)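 Random background probes are the reference for binding z-scores. These scores derive from regression-normalized fluorescence on custom Agilent 4×180K protein-binding microarrays incubated 1 h with ligand-free nuclear receptor dimers. Binding was detected with antibodies against each partner (one per run).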

[2] = tested on: RARg:RXRa (NR concentration 270 nM, RXRa partner concentration 90 nM)
Procedure, shortened: as §1

[3] = tested on: RARg homodimer (NR concentration 270 nM)
Procedure, shortened: as §1

[4] = tested on: RXRa DBDmut IVT, anti-RXR (DBD mutation: RXRa K156A/R161A, NR concentration 90 nM)
Procedure, shortened: as §1

[5] = tested on: RXRa homodimer (NR concentration 180 nM)
Procedure, shortened: as §1

[6] = tested on: THRa:RXRa (NR concentration 90 nM, RXRa partner concentration 90 nM)
Procedure, shortened: as §1

[7] = tested on: THRa homodimer (NR concentration 90 nM)
Procedure, shortened: as §1

[8] = tested on: VDR homodimer (NR concentration 270 nM)
Procedure, shortened: as §1

Sequence	PBM binding z-score [1]	PBM binding z-score [2]	PBM binding z-score [3]	PBM binding z-score [4]	PBM binding z-score [5]	PBM binding z-score [6]	PBM binding z-score [7]	PBM binding z-score [8]
CCTCAAAGTTCAAGGTAACGTAACAGAAAGCAGC	4.13	5.48	6.39	4.29	4.44	3.32	1.79	3.65
GCGACTGAGGCAAAGCAGGTTACCATAAGGTTGG	0.0198	0.00383	-0.272	-0.374	0.123	1.54	-0.231	-0.64
AATACAGGGTCACTAGGCCAGAGGAGGTACGAAT	3.25	5.14	5.04	2.54	5.66	3.34	1.54	2.73
TCGAGTAGGTTAGTCGGGGCTTTCAGCCAACATA	-0.364	-0.483	-0.728	0.169	-0.346	1.11	-0.892	-0.862
CCTAGTTGGTCAGGAGGTCATACACCGGATATGA	3.79	4.56	3.35	0.572	4.2	3.23	1.8	2.73
TAGCCTAGGTCATGGGCCACTATACCACGCGAAC	3.27	4.38	4.64	0.641	3.72	3.14	1.57	0.754
AATACAGGGCCATCGTAGGCCAGAGTACGCACAG	0.468	0.421	0.993	-0.218	0.0629	1.44	-0.588	0.487
GCGACTGGGGCAAGGCAGGTTACCATAAGGTTGG	1.16	0.436	0.635	-1.16	0.144	2.41	0.0224	-0.42
CGTCCAAGGTCACAGGTCAGTGAAGAGATGACGG	5.03	6.75	7.51	3.42	7.67	4.36	3.28	2.75
TCTGCTAGGTCAGTTGGTCAGCTAACGAGCTGCC	2.55	2.58	3.5	0.411	1.02	1.36	-0.176	-0.401
GGAACGAGGGCATACGAGTTGATAGCATGGCGAT	0.493	1.12	1.65	2.41	1.02	2.92	-0.328	2.37
CTTTACGGGTCACGAGGTTATAGCACGACGAGCG	4.15	6.33	5.71	2.53	7.44	3.92	1.66	2.28
CAAACTAGGTCACCGGAAGGTCACAGTCCGCATG	5.72	8.31	7.76	2.19	6.67	4.49	3.69	3.04
ATCTCTAGTTAAGACTCAGTTCAGTGAAGAACGC	0.624	0.145	0.575	0.575	0.126	0.594	0.6	1.67
CGAACTATGTCATCCAGGACAGTGAATACATTGA	0.612	0.908	1.14	0.468	0.578	1.71	0.973	0.592
TTACCAAGCTGAAGGTCGTTGATCCCTCTGTAGA	0.756	0.152	-0.231	-0.269	1.13	0.571	-0.583	0.305
CCCGCTAGGTCAATGGTCAGCTAAAGCAGCTCGC	3.03	3.62	4.76	1.28	2.37	2.27	0.886	-0.00101
AGTCAAAGTTCATCTAGGTAGCGTAAGATATGCT	3.79	5.6	5.81	4.63	4.48	2.62	-0.478	5.34
TCGAGTAGGTTAGTCGGGTCATTCAGCCAACATA	2.2	1.93	1.5	0.747	2.1	3.06	1.48	2.35
TCTCCGAGGACACGAAAGGTCAGAGCTCGACATC	4.77	4.91	5.54	1.34	4.12	4.36	2.74	1.31
TTACCAAGGTGAGCTGAGGTCGTAGATCCAACTC	1.66	1.5	1.13	-0.577	1.72	4.78	1.9	0.82
CCTTACGGGTCACGAGGTTATATCACGACGAGCG	3.93	6.16	5.48	1.94	7.11	3.77	1.34	2.09
GATACAGGGTCAGCTAGAGGCCAGACTATGGAAA	3.59	6.62	4.83	0.964	4.23	3.1	0.411	0.781

Sequence	PBM binding z-score [1]	PBM binding z-score [2]	PBM binding z-score [3]	PBM binding z-score [4]	PBM binding z-score [5]	PBM binding z-score [6]	PBM binding z-score [7]	PBM binding z-score [8]
TCTCGGAGGACTCGAAAGGTCAGAGCTCGACATC	4.25	3.85	3.31	0.558	3.57	2.68	0.256	0.189
TAGCTTAGGTCAGATCGGGCCAGTATACGCTATA	2.23	2.89	3.71	-0.0319	1.47	4.3	0.376	-0.357
CCTAGGAGGCCAATCTGGGTCACTCAAGGCTTGA	2.69	1.66	2.12	-0.07	1.19	4.21	0.462	0.0459
CGTCAAAGTTCAAGGTAACATAACAGAAAGCAGC	3.84	5.43	6.33	4.63	4.69	2.92	1.05	2.9
ATATGTAGGTTACATACGGGTCATTCAGGCTATG	2.71	4.44	2.41	0.906	3.48	2.73	0.593	2.29
ATCTCTAGGTAACAAGTTCGGTGAAAGAGAGGAC	1.21	0.788	0.885	0.327	0.444	1.48	0.922	1.22
CGTCCAAGGTCAAAGCTAGGTCAGTGAAAGCATT	5.03	7.9	7.36	4.1	6.47	4.57	2.86	3.7
GTATATAGGTAATACAAGGTGAAAGTCCGATTGT	1.06	0.647	0.697	0.401	0.751	4.18	1.48	0.367
TCATATAGGGAAAAGGTGAAAGTCGGTGTGGTAA	2.04	1.27	0.821	2.07	1.93	1.27	0.582	0.643
ATACCAAGGTGATCGTGAGGGCGTTGATACTAAC	1.07	0.664	0.461	0.501	0.36	2.16	1.23	1.36
CCGACTGGGGCATCAGGTTACCATAAGCCAGCCC	0.867	0.461	0.586	-0.734	0.214	0.994	0.484	-0.423
ACTCTTAGTTGACTTAGGGCAACCGATACGACGC	1.01	0.837	0.667	0.736	0.605	1.52	0.885	0.184
CGTACTGGGCCAAAGGTCATTGATTCCAATGCTC	4.66	5.89	4.65	1.3	6.26	3.6	0.976	2.28
TCTATTAGGTGATTAGGGCAACCGAAACAGCGGA	1.1	1.09	1.02	0.665	0.927	1.24	0.68	0.277
CCTGCTAGGTCATGGTCTGCTAATCTACAGTATG	2.97	3.73	4.43	2.02	2.66	3.17	1.35	0.439
CTCGATAGGTCGGTTGAGGTGAGTATACGGATAA	1.02	0.724	1.15	-0.0462	0.554	4.73	1.19	0.0696
GCTCGGAGAACAAGGTCAGAGCTTTGTCCGTAGA	2.36	2.39	2.24	0.418	2.16	2.58	0.95	0.151
AGTCAAAGTTCAGGACGGGGTAACGTAAAGCACG	3.27	5.09	4.51	2.98	3.43	3.8	1.55	2.58
GCTTACGGGCCAAAGGTTATAGCATGAATAGAAT	1.29	2.77	1.04	0.36	3.01	1.58	-0.515	-0.0468
CTCGAAAGGTCGTGCTCAGGGGAGTATACCAAAC	2.53	4.03	3.44	2.02	4	2.77	0.415	1.13
GCAAACAGGTGAAACGCAGGTAACTCAGGGTGGC	0.0626	0.796	0.0633	-0.459	0.616	1.52	-0.516	-0.658
CGAACTAGGTCATTGACAGGACAGCGAATAGTAA	2.86	4.65	4.4	2.19	2.44	2.9	0.784	1.31
TTACCAATGTGAAGGTCGTTGATCCCTCTGTAGA	1.25	0.262	0.216	0.586	1.05	0.82	0.201	1.04

Sequence	PBM binding z-score [1]	PBM binding z-score [2]	PBM binding z-score [3]	PBM binding z-score [4]	PBM binding z-score [5]	PBM binding z-score [6]	PBM binding z-score [7]	PBM binding z-score [8]
AGAATGCGGTTAAGATCAGGGAAACAGAATACAT	-0.126	0.0483	0.299	-0.536	-0.0604	0.164	-0.363	-0.162
GCTGGTAGATCAAGGTTAAGAAAGACTAAGCTAA	0.171	0.216	0.368	-0.116	0.692	1.36	-0.209	-0.133
ATATGTACGTTATCGGGTCATTCAGTTTGCGCAT	2.25	2.06	1.64	1.78	2.34	3.26	2.69	4.2
ATCTCTAGGTAACAACTTCAGTGAAAGAGAGGAC	0.514	0.787	0.752	-0.232	0.536	1.14	0.654	0.576
AGAATGAGGTTAAGATCAGGGAGACAGAATACAT	1.15	1.94	1.5	1.06	2.49	2.55	0.979	0.818
ATCTCTAGGTATAAGTTCAGTGAATCCCGAGGAT	1.42	1.17	1.31	0.993	0.674	0.824	0.567	2.79
CCTCGGAGGACAGCAGGAGGTCAGAGCTGCCAGA	3.24	3.07	2.93	-0.25	1.56	2.41	0.786	0.762
ACTAGTTGGTCAGCTGAGGCCACACACAATTCGG	1.35	0.493	1.14	0.0642	0.0882	3.64	1.45	0.0276
CCTACTGGGCCAAAAAGGTCCTTGATGCCGATAA	0.795	-0.28	-0.148	-0.722	-0.259	-0.265	-0.242	-0.393
AGCGAAAGGTCGACGAGGTGAGTATACACCGTTT	2.99	4.23	4.03	0.801	4.4	3.75	0.716	0.753
CAAACTAGGTCACAGAGGTCAAAGTACGTGCGTA	5.51	7.48	7.65	3.46	7.8	4.75	2.64	6.77
ATCTCTAGGTTAAGTTCAGTGAAAGATCGATAGA	2.18	2.18	2.54	2.12	1.41	1.99	1.4	3.19
GCGACTGGGGCAAAGCAGGTTGCCATAAGGTTGG	0.156	0.0303	0.101	-0.48	-0.0833	1.59	-0.471	-0.513
CCTCCAAGGTCAAAGGTCAGTGAAGAGATGACGG	5.51	8.61	7.7	3.97	10	4.65	2.63	3.92
TCATATAGGTAAACAAGTGAAAGTCCGTAAGTTA	0.321	0.396	0.548	1.76	1.12	0.265	0.0631	0.508
ATAGGTAGGTTAAGGGTCATTCAGGTTGGTTCGC	4.42	5.12	3.74	2	6.15	3.71	2.58	4.7
ACAGACAAGTGATGAAGGTAACTCAGGCTATCAT	0.0016	-0.0454	0.277	-0.483	0.153	0.639	-0.0791	-0.536
CCTAGCAGGCCAAACTGGGTCACTCAAGGCTTGA	2.17	1.16	1.51	0.301	0.807	3.68	0.159	-0.107
TAGCCTAGGTCTTGCGGGCCAGTATAGTGTCGGC	-0.413	-0.507	-0.639	-1.09	-0.623	-0.606	-1.12	-1.13
TCAGACAGGTGAAGGTATCTCAGGTACGCAGTCG	0.873	0.518	0.586	1.55	0.95	1.2	0.503	0.113
CCTGCTGGGCCACGAAAGGTCATTGATTCAGTGA	4.56	4.89	4.55	0.711	5.39	3.87	0.572	2.37
TAGCCTGGGTCAGATCGGGCCAGTATACGCTATA	1.61	2.42	2.86	-1.34	1.46	4.11	-0.483	-1.02

From the supplement of paper PMC6555819
